Calls of active or inactive are those of the source. How the source made its calls: active means hit-call score of the fitted dose curve at least 0.9, where 1 is the maximum; inactive means score below 0.9.
Each compound was assayed against Transcriptional activator Myb (Homo sapiens) (UniProt P10242) (assay: ATG_Myb_CIS: Attagene CIS-FACTORIAL HepG2 Assay for human Myeloblastosis (Myb) Proto-Oncogene Transcription Factor (AID 2282986)). Conditions: HepG2 Attagene CIS-FACTORIAL Myb reporter transcription; actives raise or lower the signal.
Chain of Transcriptional activator Myb (Homo sapiens) (P10242 whole entry, looked up): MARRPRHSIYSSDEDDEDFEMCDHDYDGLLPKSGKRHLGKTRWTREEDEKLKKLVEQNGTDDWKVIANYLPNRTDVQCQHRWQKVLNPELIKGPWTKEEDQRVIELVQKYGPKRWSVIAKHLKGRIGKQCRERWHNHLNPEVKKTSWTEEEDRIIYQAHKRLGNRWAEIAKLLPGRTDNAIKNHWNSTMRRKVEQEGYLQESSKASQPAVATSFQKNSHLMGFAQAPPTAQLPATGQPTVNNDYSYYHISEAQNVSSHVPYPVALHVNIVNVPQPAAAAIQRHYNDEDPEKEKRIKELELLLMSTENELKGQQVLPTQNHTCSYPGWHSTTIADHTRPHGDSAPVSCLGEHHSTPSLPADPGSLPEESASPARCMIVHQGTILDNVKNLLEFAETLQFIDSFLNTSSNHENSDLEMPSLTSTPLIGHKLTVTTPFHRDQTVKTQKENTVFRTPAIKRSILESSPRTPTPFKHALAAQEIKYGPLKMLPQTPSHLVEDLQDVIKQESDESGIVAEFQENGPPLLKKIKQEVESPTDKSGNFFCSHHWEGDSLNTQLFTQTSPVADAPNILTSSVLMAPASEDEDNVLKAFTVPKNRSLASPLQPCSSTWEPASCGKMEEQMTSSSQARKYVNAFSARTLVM
Method: ATG_CIS is a cell-based, multiplexed-readout assay that uses HepG2, a human liver cell line, with measurements taken at 24 hours after chemical dosing in a 24-well plate.ATG_Myb_CIS is one of 52 assay component(s) measured or calculated from the ATG_CIS assay. It is designed to make measurements of mRNA induction, a form of inducible reporter, as detected with fluorescence intensity signals by Reverse transcription polymerase chain reaction (RT-PCR) and Capillary electrophoresis technology.Data from the assay component ATG_Myb_CIS was analyzed into 1 assay endpoint. This assay endpoint, ATG_Myb_CIS, was analyzed with bidirectional fitting relative to DMSO as the negative control and baseline of activity. Using a type of inducible reporter, measures of mRNA for gain or loss-of-signal activity can be used to understand the reporter gene at the transcription factor-level as they relate to the gene MYB. Furthermore, this assay endpoint can be referred to as a primary readout, because this assay has produced multiple assay endpoints where this one serves a reporter gene function. To generalize the intended target to other relatable targets, this assay endpoint is annotated to the dna binding intended target family, where the subfamily is MYB proteins.
Human liver HepG2 cells are transiently transfected with multiple reporter transcription units (MRTUs) in 6-well plates using FuGene 6 reagent (Roche; 3 ml FuGene/1 mg DNA). The MRTU constructs are regulated by a cis-regulating element (promoter). […] A major difference between the CIS and TRANS system is that in CIS activities of endogenous TFs are measured, whereas the TRANS assay evaluates changes in activities of exogenous, chimeric NR-Gal4 proteins. […] At the end of 24 hour incubation, total RNA was isolated using TriZol reagent (Invitrogen). The isolated RNA is then reverse-transcribed using oligo(dT) primer and Mo-MLV reverse transcriptase (Invitrogen) with DNAse I (Ambion) treatment for 30 min. The one-tenth of the produced cDNA was amplified by PCR using Taq DNA polymerase (Invitrogen) and two reporter sequence-specific primers. The PCR products were fluorescently labeled by primer extension with 6-arboxyfluorescein (6-FAM) 5'-labeled reporter sequence-specific primer (2 min at 95 C, 20 s at 68 C and 10 min at 72 C) and these products were digested with 5U of HpaI (New England Biolabs) for 2h at 37 C. The fragments were purified using Qiaquick PCR columns (Qiagen), analyzed on an ABI 3130xL genetic analyzer (Applied Biosystems) with peak positions identified by using a set of X-rhodamine (ROX)-labeled MapMarker1000 molecular weight standards (BioVentures). The raw capillary electrophoresis data was processed using Attagraph software (Attagene).
`Cc1c(-c2cccnc2)c2ccccc2n1CCCCC(=O)O` was tested, and the outcome was “inactive”.
For `CN(C)c1ccc(N=NS(=O)(=O)O)cc1`, the outcome was “inactive”.
In the case of `Nc1ccc(Nc2ccccc2)cc1`, the outcome is reported as “inactive”.
In the case of `CCOC(=O)CC(CC(=O)OCC)(OC(C)=O)C(=O)OCC`, the outcome is reported as “inactive”.
With `COc1ccc(-n2nc(C(F)F)cc2-c2ccc(S(C)=O)cc2)cc1` (stereo not given) the outcome was “inactive”.
For `CCc1cc(SCc2sc(-c3ccc(C(F)(F)F)cc3)nc2CN2CCN(c3ccc(OC)cc3)CC2)ccc1OCC(=O)O`, the outcome was “inactive”.
In the case of `Cn1c(=O)cc(Oc2ccc(F)cc2F)c2cnc(NCC(C)(C)O)nc21`, the outcome is reported as “inactive”.
`CCN(C(=O)c1cc(C)cc(OC[C@H](C)Nc2ccncc2)c1)C(C)C` was tested, and the outcome was “inactive”.
In the case of `O=P(OC(CCl)CCl)(OC(CCl)CCl)OC(CCl)CCl`, the AC50 is reported as 144 µM (active).
In the case of `O=C(O)CC(O)C(=O)O` (stereo not given), the outcome is reported as “inactive”.
For `CC[C@H](C)C(=O)O[C@H]1C[C@@H](C)C=C2C=C[C@H](C)[C@H](CC[C@@H]3C[C@@H](O)CC(=O)O3)[C@H]21`, the outcome was “inactive”.
`Cn1cnc([N+](=O)[O-])c1Sc1ncnc2nc[nH]c12` was tested, and the outcome was “inactive”.
With `CC(C)=CCCC(C)CCO` (stereo not given) the outcome was “inactive”.
For `Nc1cccc(N)c1`, the outcome was “inactive”.
`Cc1ccc(O)cc1` was tested, and the outcome was “inactive”.
For `CCCCCCCCCCCCCCCO`, the outcome was “inactive”.
With `O=C(CCCCCCCCc1cccnc1)N1CCC(C=C(c2ccccc2)c2ccccc2)CC1` the AC50 was 60.2 µM (active).
For `C=CCCCCCCCCC(=O)O`, the outcome was “inactive”.
`CCCCC(CC)COC(=O)CCCCCCCCC(=O)OCC(CC)CCCC` (stereo not given) was tested, and the outcome was “inactive”.
For `CC(C)CCCCCCOC(=O)c1ccc(C(=O)OCCCCCCC(C)C)c(C(=O)OCCCCCCC(C)C)c1`, the outcome was “inactive”.
With `Cc1ccc(N)cc1O` the outcome was “inactive”.
For `CC(C)=CCCC(C)=CC=O`, the outcome was “inactive”.
`O=C1OC(=O)C2C3C=CC(C3)C12` (stereo not given) was tested, and the outcome was “inactive”.
For `CC(O)CN(CCN(CC(C)O)CC(C)O)CC(C)O` (stereo not given), the outcome was “inactive”.
For `CCC(C)(C)C(=O)O[C@H]1C[C@@H](C)C=C2C=C[C@H](C)[C@H](CC[C@@H]3C[C@@H](O)CC(=O)O3)[C@H]21`, the outcome was “inactive”.
For `CCCN(C1CCN(C(=O)C2CCNCC2)CC1)[C@@H]1CCc2ccc(OC)cc2C1`, the outcome was “inactive”.
For `COC(=O)c1c(Cl)c(Cl)c(C(=O)OC)c(Cl)c1Cl`, the outcome was “inactive”.
In the case of `COCCOCCOCCOC`, the outcome is reported as “inactive”.
For `C1N2CN3CN1CN(C2)C3`, the outcome was “inactive”.
For `CC/C(=C\C(=N/O)C(N)=O)C(C)[N+](=O)[O-]` (stereo not given), the outcome was “inactive”.
With `CCCCCCc1ccc(O)cc1O` the outcome was “inactive”.
`COc1ccc(/C=C/S(=O)(=O)NC(=O)c2ccc(C)cc2Cl)cc1` was tested, and the outcome was “inactive”.
For `CC1(C)C(=O)N(Br)C(=O)N1Br`, the outcome was “inactive”.
With `O=C1CCC(N2C(=O)c3ccccc3C2=O)C(=O)N1` (stereo not given) the outcome was “inactive”.
`CC(=O)c1ccc2c(c1)[C@H](NC(=O)c1ccc(F)cc1)[C@@H](O)C(C)(C)O2` was tested, and the outcome was “inactive”.
In the case of `CC(C)(O)c1coc(S(=O)(=O)NC(=O)Nc2c3c(cc4c2CCC4)CCC3)c1`, the outcome is reported as “inactive”.
For `O=C(OC[C@H]1O[C@@H](OC(=O)c2cc(O)c(O)c(OC(=O)c3cc(O)c(O)c(O)c3)c2)[C@H](OC(=O)c2cc(O)c(O)c(OC(=O)c3cc(O)c(O)c(O)c3)c2)[C@@H](OC(=O)c2cc(O)c(O)c(OC(=O)c3cc(O)c(O)c(O)c3)c2)[C@@H]1OC(=O)c1cc(O)c(O)c(OC(=O)c2cc(O)c(O)c(O)c2)c1)c1cc(O)c(O)c(OC(=O)c2cc(O)c(O)c(O)c2)c1`, the outcome was “inactive”.
In the case of `CCCCCCCCCCCCc1ccccc1`, the outcome is reported as “inactive”.
`CC[C@H]1OC(=O)[C@H](C)[C@@H](O[C@H]2C[C@@](C)(OC)[C@@H](O)[C@H](C)O2)[C@H](C)[C@@H](O[C@@H]2O[C@H](C)C[C@H](N(C)C)[C@H]2O)[C@](C)(O)C[C@@H](C)C(=O)[C@H](C)[C@@H](O)[C@]1(C)O` was tested, and the outcome was “inactive”.
With `C[C@](N)(Cc1ccc(O)c(O)c1)C(=O)O` the outcome was “inactive”.

— PubChem BioAssay (EPA / NIEHS)
